# Tests used:
# Test in all cases: DAPPL (digital affinity profiling via proximity ligation, sequencing); 10 mM Tris-HCl pH 7.5, 50 mM NaCl, 1 mM DTT, 4% glycerol, room temperature, 30 min; GST-TFs on glutathione beads, 16-mer random dsDNA library, 0.1% formaldehyde crosslink after washing; high values mean tight binding
# FLI1 = molecular target: T1, FLI1 (Homo sapiens, UniProt Q01543 1-452); details: protein: recombinant; tags: N-terminal GST; dsDNA, one strand shown
# T1 sequence: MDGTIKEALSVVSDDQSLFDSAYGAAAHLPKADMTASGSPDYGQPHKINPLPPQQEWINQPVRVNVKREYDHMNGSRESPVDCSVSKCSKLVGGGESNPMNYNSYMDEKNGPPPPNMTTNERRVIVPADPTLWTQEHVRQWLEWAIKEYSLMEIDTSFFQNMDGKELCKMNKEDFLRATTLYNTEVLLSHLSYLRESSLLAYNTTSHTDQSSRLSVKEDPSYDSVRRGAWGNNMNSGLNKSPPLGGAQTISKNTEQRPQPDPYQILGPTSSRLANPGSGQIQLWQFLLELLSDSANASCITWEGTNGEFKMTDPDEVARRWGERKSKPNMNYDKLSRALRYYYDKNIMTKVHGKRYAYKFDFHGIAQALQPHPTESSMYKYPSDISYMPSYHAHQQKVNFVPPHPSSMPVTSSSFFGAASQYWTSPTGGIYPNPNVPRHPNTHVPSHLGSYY
# Procedure, shortened: (§1)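 After expression in yeast as GST fusions, human transcription factors were bound to glutathione beads, DNA-barcoded and mixed with a tag-only sample. The pools were incubated with 200 nmole of a 16-mer random double-stranded DNA library in Tris/NaCl/DTT/glycerol buffer (30 min, room temperature), washed and crosslinked with 0.1% formaldehyde. Proximity ligation with BsaI/T4 ligase ran for 1 h at 37 °C, before PCR amplification and sequencing on an Illumina NextSeq500. Binding signal is a hexamer's read frequency for a factor divided by its frequency for the tag-only sample.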
# ELK1 = molecular target: T2, ELK1 (Homo sapiens, UniProt P19419 1-428); details: protein: recombinant; tags: N-terminal GST; dsDNA, one strand shown
# T2 sequence: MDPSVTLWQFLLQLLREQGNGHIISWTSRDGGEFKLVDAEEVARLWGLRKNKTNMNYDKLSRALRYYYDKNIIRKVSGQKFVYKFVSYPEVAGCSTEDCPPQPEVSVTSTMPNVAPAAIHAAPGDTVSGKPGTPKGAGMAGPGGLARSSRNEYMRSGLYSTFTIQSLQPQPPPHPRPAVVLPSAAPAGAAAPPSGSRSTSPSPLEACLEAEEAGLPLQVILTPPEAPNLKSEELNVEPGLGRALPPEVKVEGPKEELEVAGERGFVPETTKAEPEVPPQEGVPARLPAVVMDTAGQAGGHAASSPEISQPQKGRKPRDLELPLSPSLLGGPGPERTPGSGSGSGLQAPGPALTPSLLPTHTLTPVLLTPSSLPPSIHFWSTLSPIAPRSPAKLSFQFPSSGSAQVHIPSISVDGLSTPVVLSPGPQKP
# Procedure, shortened: as §1
# GABPA = molecular target: T3, GABPA (Homo sapiens, UniProt Q06546 1-454); details: protein: recombinant; tags: N-terminal GST; dsDNA, one strand shown
# T3 sequence: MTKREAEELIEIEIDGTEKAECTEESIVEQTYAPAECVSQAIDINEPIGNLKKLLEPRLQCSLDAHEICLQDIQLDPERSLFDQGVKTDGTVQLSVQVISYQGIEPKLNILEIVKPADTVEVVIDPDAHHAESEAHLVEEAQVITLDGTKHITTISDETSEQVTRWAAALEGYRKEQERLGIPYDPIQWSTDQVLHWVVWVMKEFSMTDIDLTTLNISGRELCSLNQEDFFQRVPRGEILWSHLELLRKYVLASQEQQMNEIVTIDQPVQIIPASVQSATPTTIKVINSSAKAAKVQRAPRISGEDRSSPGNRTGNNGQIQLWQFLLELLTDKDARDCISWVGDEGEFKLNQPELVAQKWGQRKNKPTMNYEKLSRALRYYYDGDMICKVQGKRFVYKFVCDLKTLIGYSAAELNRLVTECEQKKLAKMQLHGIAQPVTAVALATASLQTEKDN
# Procedure, shortened: as §1
# ERG = molecular target: T4, ERG (Homo sapiens, UniProt P11308 1-479); details: protein: recombinant; tags: N-terminal GST; dsDNA, one strand shown
# T4 sequence: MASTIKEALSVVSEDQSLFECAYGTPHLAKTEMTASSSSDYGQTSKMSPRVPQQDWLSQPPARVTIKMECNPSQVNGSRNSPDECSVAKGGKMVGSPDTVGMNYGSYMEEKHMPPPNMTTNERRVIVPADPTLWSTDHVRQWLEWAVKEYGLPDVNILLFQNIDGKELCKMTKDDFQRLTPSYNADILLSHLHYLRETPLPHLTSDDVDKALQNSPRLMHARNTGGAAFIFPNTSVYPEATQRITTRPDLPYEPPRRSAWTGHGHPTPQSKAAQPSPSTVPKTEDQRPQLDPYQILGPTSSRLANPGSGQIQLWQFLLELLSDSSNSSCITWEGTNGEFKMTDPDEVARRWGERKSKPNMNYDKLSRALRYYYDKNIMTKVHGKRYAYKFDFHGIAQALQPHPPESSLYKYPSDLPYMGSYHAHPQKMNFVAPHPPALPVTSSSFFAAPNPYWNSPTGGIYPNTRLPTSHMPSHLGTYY
# Procedure, shortened: as §1
# ELF1 = ELF1 (Homo sapiens, UniProt P32519 1-619); details: protein: recombinant; tags: N-terminal GST; dsDNA, one strand shown
# Sequence of ELF1 (P32519 whole entry): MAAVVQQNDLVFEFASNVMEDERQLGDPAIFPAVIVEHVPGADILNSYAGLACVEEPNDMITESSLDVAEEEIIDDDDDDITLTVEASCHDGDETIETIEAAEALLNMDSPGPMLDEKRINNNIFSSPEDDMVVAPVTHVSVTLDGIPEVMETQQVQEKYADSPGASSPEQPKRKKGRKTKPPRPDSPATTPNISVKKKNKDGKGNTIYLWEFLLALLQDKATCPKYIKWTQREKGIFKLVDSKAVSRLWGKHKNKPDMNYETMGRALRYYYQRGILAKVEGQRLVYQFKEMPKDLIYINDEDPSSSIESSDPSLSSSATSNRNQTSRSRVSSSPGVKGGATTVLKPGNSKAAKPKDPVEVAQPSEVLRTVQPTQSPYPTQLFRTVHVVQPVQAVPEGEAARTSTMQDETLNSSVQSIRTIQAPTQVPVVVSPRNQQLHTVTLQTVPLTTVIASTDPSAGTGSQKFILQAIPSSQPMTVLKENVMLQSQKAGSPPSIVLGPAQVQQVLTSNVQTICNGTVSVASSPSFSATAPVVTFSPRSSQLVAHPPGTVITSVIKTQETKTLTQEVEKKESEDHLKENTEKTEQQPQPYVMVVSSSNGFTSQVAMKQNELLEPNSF
# Procedure, shortened: as §1
# EHF = molecular target: T5, EHF (Homo sapiens, UniProt Q9NZC4 1-300); details: protein: recombinant; tags: N-terminal GST; dsDNA, one strand shown
# T5 sequence: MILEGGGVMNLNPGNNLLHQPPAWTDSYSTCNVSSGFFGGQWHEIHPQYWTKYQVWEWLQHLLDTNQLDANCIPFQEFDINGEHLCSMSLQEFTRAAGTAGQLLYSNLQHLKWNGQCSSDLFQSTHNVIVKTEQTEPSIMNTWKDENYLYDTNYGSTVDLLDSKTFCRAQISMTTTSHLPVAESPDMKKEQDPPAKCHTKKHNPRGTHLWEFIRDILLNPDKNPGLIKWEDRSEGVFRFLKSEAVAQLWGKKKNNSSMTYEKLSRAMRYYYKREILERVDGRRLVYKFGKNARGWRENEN
# Procedure, shortened: as §1
# SPI1 = SPI1 (Homo sapiens, UniProt P17947 1-270); details: protein: recombinant; tags: N-terminal GST; dsDNA, one strand shown
# Procedure, shortened: as §1
# SPIB = SPIB (Homo sapiens, UniProt Q01892 1-262); details: protein: recombinant; tags: N-terminal GST; dsDNA, one strand shown
# Sequence of SPIB (Q01892 whole entry): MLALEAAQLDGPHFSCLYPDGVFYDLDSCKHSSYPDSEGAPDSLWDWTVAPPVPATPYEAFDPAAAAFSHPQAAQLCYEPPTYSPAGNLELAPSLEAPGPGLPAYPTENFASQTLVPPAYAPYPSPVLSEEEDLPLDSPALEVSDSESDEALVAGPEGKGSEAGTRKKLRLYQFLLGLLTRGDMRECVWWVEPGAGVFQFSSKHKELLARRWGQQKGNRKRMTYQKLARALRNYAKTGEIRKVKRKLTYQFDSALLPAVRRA
# Procedure, shortened: as §1
# ELK3 = molecular target: T6, ELK3 (Homo sapiens, UniProt P41970 1-407); details: protein: recombinant; tags: N-terminal GST; dsDNA, one strand shown
# T6 sequence: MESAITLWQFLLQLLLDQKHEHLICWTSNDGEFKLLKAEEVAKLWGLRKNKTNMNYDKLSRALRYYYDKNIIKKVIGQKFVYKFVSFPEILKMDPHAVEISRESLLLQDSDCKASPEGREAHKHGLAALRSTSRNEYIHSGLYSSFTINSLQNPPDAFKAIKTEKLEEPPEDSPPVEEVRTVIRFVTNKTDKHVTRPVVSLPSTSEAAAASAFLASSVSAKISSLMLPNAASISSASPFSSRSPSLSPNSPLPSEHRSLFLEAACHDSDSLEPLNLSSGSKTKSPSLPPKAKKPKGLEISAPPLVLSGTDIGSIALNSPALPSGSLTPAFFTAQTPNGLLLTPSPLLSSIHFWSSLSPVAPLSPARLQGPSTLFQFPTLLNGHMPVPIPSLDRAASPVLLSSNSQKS
# Procedure, shortened: as §1
# FEV = molecular target: T7, FEV (Homo sapiens, UniProt Q99581 1-238); details: protein: recombinant; tags: N-terminal GST; dsDNA, one strand shown
# T7 sequence: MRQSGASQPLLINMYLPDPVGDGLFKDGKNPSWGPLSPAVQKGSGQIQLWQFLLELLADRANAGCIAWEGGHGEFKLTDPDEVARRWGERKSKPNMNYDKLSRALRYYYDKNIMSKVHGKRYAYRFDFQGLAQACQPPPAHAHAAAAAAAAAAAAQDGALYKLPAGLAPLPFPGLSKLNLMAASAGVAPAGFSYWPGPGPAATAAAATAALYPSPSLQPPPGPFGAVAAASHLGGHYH
# Procedure, shortened: as §1
# ETV5 = ETV5 (Homo sapiens, UniProt P41161 1-510); details: protein: recombinant; tags: N-terminal GST; dsDNA, one strand shown
# Sequence of ETV5 (P41161 whole entry): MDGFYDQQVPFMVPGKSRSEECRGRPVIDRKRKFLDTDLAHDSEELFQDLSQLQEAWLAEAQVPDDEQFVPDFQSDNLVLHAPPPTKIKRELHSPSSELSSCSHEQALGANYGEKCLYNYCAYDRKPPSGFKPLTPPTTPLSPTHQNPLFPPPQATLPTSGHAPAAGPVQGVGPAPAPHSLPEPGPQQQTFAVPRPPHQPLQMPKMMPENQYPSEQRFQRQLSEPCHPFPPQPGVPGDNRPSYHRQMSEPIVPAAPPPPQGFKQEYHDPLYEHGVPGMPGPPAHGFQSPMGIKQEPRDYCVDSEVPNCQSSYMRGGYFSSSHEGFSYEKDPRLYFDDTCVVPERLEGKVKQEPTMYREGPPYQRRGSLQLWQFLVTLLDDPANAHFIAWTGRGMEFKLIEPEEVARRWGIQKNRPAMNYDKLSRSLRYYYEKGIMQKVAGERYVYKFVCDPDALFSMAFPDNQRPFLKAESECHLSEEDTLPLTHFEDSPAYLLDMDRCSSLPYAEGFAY
# Procedure, shortened: as §1
# HSF1 = HSF1 (Homo sapiens, UniProt Q00613 1-529); details: protein: recombinant; tags: N-terminal GST; chain copies: 3; dsDNA, one strand shown
# Sequence of HSF1 (Q00613 whole entry): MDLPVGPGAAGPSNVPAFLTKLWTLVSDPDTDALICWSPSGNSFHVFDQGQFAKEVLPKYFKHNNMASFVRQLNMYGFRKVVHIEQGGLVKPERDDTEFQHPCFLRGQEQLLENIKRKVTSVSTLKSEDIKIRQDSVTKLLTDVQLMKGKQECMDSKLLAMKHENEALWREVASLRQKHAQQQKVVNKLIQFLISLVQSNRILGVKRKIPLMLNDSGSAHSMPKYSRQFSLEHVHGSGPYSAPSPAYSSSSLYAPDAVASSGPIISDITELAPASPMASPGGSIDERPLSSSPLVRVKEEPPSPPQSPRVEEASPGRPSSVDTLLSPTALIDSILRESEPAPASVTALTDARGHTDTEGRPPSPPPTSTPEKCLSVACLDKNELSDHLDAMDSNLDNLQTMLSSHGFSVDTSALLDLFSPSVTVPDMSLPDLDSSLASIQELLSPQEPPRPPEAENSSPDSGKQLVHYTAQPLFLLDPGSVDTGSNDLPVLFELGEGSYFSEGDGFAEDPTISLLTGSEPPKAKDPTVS
# Procedure, shortened: as §1
# SPIC = molecular target: T8, SPIC (Homo sapiens, UniProt Q8N5J4 1-248); details: protein: recombinant; tags: N-terminal GST; dsDNA, one strand shown
# T8 sequence: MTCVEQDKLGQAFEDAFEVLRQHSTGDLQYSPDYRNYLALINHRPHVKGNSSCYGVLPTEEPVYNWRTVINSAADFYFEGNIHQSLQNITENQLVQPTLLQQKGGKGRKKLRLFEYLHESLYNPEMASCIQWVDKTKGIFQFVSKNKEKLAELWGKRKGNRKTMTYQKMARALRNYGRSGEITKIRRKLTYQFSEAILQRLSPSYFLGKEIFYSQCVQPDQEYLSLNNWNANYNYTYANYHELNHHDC
# Procedure, shortened: as §1
# ELF4 = ELF4 (Homo sapiens, UniProt Q99607 1-663); details: protein: recombinant; tags: N-terminal GST; dsDNA, one strand shown
# Sequence of ELF4 (Q99607 whole entry): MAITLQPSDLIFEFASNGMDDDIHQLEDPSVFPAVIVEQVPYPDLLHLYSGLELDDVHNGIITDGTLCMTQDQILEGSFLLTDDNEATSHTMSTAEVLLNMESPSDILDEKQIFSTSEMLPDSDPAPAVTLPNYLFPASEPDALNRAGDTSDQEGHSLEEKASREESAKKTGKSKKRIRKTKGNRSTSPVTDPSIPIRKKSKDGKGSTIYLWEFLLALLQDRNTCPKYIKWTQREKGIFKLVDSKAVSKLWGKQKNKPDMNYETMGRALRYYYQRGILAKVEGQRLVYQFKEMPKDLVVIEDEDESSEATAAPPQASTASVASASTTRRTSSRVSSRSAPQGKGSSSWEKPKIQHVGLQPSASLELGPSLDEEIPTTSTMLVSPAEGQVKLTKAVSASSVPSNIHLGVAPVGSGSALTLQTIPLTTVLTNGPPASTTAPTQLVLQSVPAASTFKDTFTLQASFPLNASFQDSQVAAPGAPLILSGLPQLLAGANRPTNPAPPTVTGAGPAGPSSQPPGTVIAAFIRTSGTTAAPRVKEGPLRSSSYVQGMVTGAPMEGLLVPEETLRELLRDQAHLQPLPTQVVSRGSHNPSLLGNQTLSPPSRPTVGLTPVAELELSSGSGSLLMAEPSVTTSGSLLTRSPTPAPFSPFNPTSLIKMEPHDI
# Procedure, shortened: as §1
# ELK4 = molecular target: T9, ELK4 (Homo sapiens, UniProt P28324-2 1-405); details: protein: recombinant; tags: N-terminal GST; dsDNA, one strand shown
# T9 sequence: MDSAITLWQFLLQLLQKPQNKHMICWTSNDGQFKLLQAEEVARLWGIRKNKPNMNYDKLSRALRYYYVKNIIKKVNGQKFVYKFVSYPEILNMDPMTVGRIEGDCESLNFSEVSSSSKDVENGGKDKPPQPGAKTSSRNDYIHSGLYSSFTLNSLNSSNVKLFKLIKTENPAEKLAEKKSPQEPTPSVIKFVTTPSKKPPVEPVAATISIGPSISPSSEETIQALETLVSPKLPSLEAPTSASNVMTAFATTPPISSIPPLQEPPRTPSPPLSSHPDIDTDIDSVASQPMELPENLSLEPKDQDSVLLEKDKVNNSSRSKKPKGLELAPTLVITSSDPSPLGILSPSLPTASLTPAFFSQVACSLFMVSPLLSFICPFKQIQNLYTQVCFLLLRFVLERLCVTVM
# Procedure, shortened: as §1
# ETV2 = molecular target: T10, ETV2 (Homo sapiens, UniProt O00321 1-342); details: protein: recombinant; tags: N-terminal GST; dsDNA, one strand shown
# T10 sequence: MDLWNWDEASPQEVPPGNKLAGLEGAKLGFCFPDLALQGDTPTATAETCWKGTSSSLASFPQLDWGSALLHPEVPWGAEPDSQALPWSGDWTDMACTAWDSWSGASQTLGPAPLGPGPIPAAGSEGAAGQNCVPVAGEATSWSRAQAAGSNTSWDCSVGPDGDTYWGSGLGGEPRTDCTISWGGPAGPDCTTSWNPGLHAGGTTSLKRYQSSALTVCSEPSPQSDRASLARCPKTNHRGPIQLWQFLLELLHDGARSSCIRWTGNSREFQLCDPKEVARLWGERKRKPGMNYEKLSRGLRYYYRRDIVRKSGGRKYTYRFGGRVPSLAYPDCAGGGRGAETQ
# Procedure, shortened: as §1
# ELF3 = molecular target: T11, ELF3 (Homo sapiens, UniProt P78545 1-371); details: protein: recombinant; tags: N-terminal GST; dsDNA, one strand shown
# T11 sequence: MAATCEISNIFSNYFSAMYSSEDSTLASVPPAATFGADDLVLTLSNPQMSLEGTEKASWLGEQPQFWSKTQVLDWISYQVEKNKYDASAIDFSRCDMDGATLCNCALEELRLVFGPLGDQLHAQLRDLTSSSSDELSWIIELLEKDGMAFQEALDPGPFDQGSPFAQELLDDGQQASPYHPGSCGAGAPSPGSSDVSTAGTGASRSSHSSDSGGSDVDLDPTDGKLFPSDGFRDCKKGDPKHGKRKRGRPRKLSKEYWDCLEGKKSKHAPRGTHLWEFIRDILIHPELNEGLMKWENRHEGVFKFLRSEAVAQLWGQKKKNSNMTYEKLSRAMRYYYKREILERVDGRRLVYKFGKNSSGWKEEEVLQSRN
# Procedure, shortened: as §1
# ETV1 = ETV1 (Homo sapiens, UniProt P50549 1-477); details: protein: recombinant; tags: N-terminal GST; dsDNA, one strand shown
# Sequence of ETV1 (P50549 whole entry): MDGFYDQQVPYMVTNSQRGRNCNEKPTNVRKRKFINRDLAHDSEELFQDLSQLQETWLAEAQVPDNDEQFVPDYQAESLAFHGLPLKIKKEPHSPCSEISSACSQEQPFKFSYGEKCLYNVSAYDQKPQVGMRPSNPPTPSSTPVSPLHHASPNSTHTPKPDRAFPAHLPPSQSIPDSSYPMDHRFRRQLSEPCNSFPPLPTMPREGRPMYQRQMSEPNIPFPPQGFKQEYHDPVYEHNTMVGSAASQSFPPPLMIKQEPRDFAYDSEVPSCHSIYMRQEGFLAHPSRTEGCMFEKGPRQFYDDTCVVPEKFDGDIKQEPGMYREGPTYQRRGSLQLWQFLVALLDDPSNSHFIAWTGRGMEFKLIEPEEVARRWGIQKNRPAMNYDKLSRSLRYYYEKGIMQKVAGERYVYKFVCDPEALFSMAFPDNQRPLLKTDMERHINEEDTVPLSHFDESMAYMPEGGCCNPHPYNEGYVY
# Procedure, shortened: as §1
sequence,measurement,setting,value
CACTGC,binding signal,FLI1,"1.45 fold enrichment (6-mer frequency, TF over GST control)"
same,binding signal,ELK1,"1.46 fold enrichment (6-mer frequency, TF over GST control)"
same,binding signal,GABPA,"1.32 fold enrichment (6-mer frequency, TF over GST control)"
same,binding signal,ERG,"1.41 fold enrichment (6-mer frequency, TF over GST control)"
same,binding signal,ELF1,"1.44 fold enrichment (6-mer frequency, TF over GST control)"
same,binding signal,EHF,"1.58 fold enrichment (6-mer frequency, TF over GST control)"
same,binding signal,SPI1,"1.38 fold enrichment (6-mer frequency, TF over GST control)"
same,binding signal,SPIB,"1.44 fold enrichment (6-mer frequency, TF over GST control)"
same,binding signal,ELK3,"1.51 fold enrichment (6-mer frequency, TF over GST control)"
same,binding signal,FEV,"1.38 fold enrichment (6-mer frequency, TF over GST control)"
same,binding signal,ETV5,"1.37 fold enrichment (6-mer frequency, TF over GST control)"
same,binding signal,HSF1,"1.04 fold enrichment (6-mer frequency, TF over GST control)"
same,binding signal,SPIC,"1.46 fold enrichment (6-mer frequency, TF over GST control)"
same,binding signal,ELF4,"1.32 fold enrichment (6-mer frequency, TF over GST control)"
same,binding signal,ELK4,"1.43 fold enrichment (6-mer frequency, TF over GST control)"
same,binding signal,ETV2,"1.28 fold enrichment (6-mer frequency, TF over GST control)"
same,binding signal,ELF3,"1.15 fold enrichment (6-mer frequency, TF over GST control)"
same,binding signal,ETV1,"1.36 fold enrichment (6-mer frequency, TF over GST control)"

# Reference: PMC7862700, “An all-to-all approach to the identification of sequence-specific readers for epigenetic DNA modifications on cytosine”
